These results are taken from PubChem BioAssay AID2732 (Emory University Molecular Libraries Screening Center, 2010).

The whole screen tested about 220,000 compounds, of which about 8,200 (3.7%) were called active. This is one part of a sample in which actives are shown more often than they occur. A number with no mark means an inactive call.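 The calls were made as follows: active = compounds that reduced the stress-induced luciferase reporter signal by more than about 70% of percent inhibition (limit read from the data); inactive = the rest.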

The inhibition is the drop in the measured response relative to a control, in per cent.

This assay can be described thus: inhibitors of CHOP promoter induction, primary screen, cell-based, unfolded protein response, luciferase reporter (AID 2732).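 Also: 0% = tunicamycin plus vehicle and 100% = wells without tunicamycin.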 The following applies: CHO-K1 CHOP-promoter luciferase, tunicamycin-induced, 15-18 h; at 10 µM; active compounds read high.
For `O=[N+]([O-])c1ccc2nc(-c3ccccn3)[nH]c2c1`, the inhibition is -8.07%.
On to `O=C(COc1ccc(Cl)cc1)N1CCN(S(=O)(=O)c2ccc(Cl)cc2)CC1`, for which the inhibition was 42.3%.
Consider `CCCc1cc(-c2nc(-c3ccc(C)cc3)cs2)ccn1`, for which the inhibition is 39.6%.
As for `Cc1cc(C(=O)N2CCC(C(=O)O)CC2)c(C(F)(F)F)o1`, the inhibition is 1.47%.
On to `CC(/C=C/c1ccco1)=N/NC(=O)C1COc2ccccc2O1` (centres undefined), for which the inhibition was 0.12%.
As to `CN1CCN(c2ccc(S(=O)(=O)N3CCOCC3)cc2NC(=O)CCc2ccccc2)CC1`, the inhibition was -2.84%.
In the case of `O=C(Nc1cccnc1)c1cccc(S(=O)(=O)N2CCCC2)c1`, the inhibition was 1.13%.
Next, `COc1cccc(C(=O)n2ccc(-c3cccs3)n2)c1`: 17.3%; `COc1ccc(CCNS(=O)(=O)c2cccc3cccnc23)cc1OC`: 0.78%; `Cn1c(CC2Sc3ccccc3NC2=O)nnc1SCC(=O)c1ccc(Cl)cc1` (centres undefined): 11.3%.
`O=c1cc(CCl)nc2scc(-c3ccccc3)n12`: the inhibition was -35.4%.
Take `Nc1ccccc1Sc1ccc(C(F)(F)F)cc1[N+](=O)[O-]`: the inhibition was -6.84%.
As for `COc1ccc(COCC(O)CN2CCC(C(N)=O)CC2)cc1` (centres undefined), the inhibition is -5.79%.
With `C/C(=N/NC(=O)c1ccn(C)n1)c1ccncc1` the figure was 12.5%; with `Fc1ccccc1/C=C1\CCCC2=C1Nc1ncnn1C2c1ccccc1F` (centres undefined), 108% (active).
For the compound `CC(C)Cc1nnc(NC(=O)CCC(=O)Nc2ccc3cn[nH]c3c2)s1`, the inhibition is -20.9%.
For the compound `O=C(/C=C/c1ccc(Cl)cc1)Nc1ccc(S(=O)(=O)Nc2ncccn2)cc1`, the inhibition was 15.1%.
With `CC(=O)N1N=C(c2ccncc2)OC1(Cc1ccccc1)Cc1ccccc1` the figure was -11.2%; with `Cc1ccc(NC(=O)Nc2ccc3oc(C)nc3c2)cc1`, -9.69%; with `CCC(=O)c1ccc(OCC(=O)Nc2ccc3nc(C)sc3c2)cc1`, 0.17%.
As for `Clc1cccc(CN2COc3c(cc(Cl)c4cccnc34)C2)c1`, the inhibition was 108% (active).
With `COc1ccc(CNC(=O)CCCn2nc(C)c([N+](=O)[O-])c2C)cc1` the figure was 11.7%; with `Cc1ccc(NC(=O)CC(=O)Nc2ccc(C)cc2)cc1`, 20.6%.
Take `CC(=O)Nc1nc2ccccc2n1Cc1ccc(C)cc1`: the inhibition was -14.1%.
Take `Cc1cccc(OCCCC(=O)Nc2ccc(S(=O)(=O)N3CCCC3)cc2)c1`: the inhibition is 89% (active).
As for `Cc1cc(N2CCN(c3ccccc3)CC2)nc(N2CCOCC2)n1`, the inhibition is 12%.
On to `CCc1ccc2c(c1)C(c1ccc([N+](=O)[O-])cc1)=NNC(c1ccccc1)=N2`, for which the inhibition was 93.7% (active).
On to `Cc1onc(NC(=O)c2ccc([N+](=O)[O-])o2)c1Br`, for which the inhibition was -20.6%.
Take `Cc1ccc(C(=O)NNc2ncnc3ccccc23)cc1`: the inhibition was 3.67%.
With `CCOC(=O)NNC(=O)c1ccc(Cl)cc1` the figure was -19.9%; with `Brc1ccc(-c2nn[nH]n2)cc1`, 6.83%.
Turning to `CCOC(=O)c1c(C)nn(-c2ncccc2NC(=O)CCC(=O)O)c1C`, the inhibition is 15.2%.
On to `Cc1ccc(NC(=O)COC(=O)CCc2nc3ccccc3n2-c2ccccc2)c(C)c1`, for which the inhibition was 2.62%.
In the case of `COCCn1c(SCC(=O)Nc2cc(OC)ccc2OC)nc2c(c1=O)SC(C)C2` (centres undefined), the inhibition is -5.89%.
Next, `FC(F)(F)Oc1ccc(-c2cn3cccnc3n2)cc1`: 2.48%; `NNC(=O)c1cccc(COCC(F)(F)C(F)F)c1`: -3.75%.
With `Cc1ccc(OC(=O)c2c(C)nn(-c3ccccc3)c2C)cc1` the figure was 5.12%; with `O=C(Nc1sc2c(c1-c1nc3ccccc3[nH]1)CCCC2)C1CC1`, 80.4% (active); with `CCN(CC)C(=O)CC(c1ccc2c(c1)OCO2)c1c(OC)cc(OC)c2c(-c3ccccc3)cc(=O)oc12` (centres undefined), 9.26%.
Turning to `C/C=C\C=C\C(=O)N1CC2(CC(c3cccc(NC(=O)/C(C)=C\C)c3)=NO2)C[C@H]1C(N)=O` (some centres undefined), the inhibition was -9.78%.
Turning to `Brc1ccc(-c2n(-c3ccccn3)c3ccccc3[n+]2-c2ccccn2)cc1`, the inhibition was 24.6%.
Next, `CC(C)C(c1nnnn1CCc1ccccc1)N1CCN(C(=O)c2ccco2)CC1` (centres undefined): -7.76%; `COc1cc(/C=C(\C#N)c2nc3c(s2)CC(C)CC3)ccc1O` (centres undefined): 93.6% (active).
In the case of `O=C(COC(=O)c1ccccn1)Nc1cccc2ccccc12`, the inhibition is -19.7%.
As to `COc1ccccc1-n1cn[nH]c1=S`, the inhibition is 11.5%.
Regarding `CCOC(=O)C1=C(O)CSC1=Nc1cccc(Cl)c1`, the inhibition was 12.7%.
Consider `Cc1ccccc1NC(=S)Nc1cccc([N+](=O)[O-])c1`, for which the inhibition was 4.63%.
With `CCn1c(SCC(=O)Nc2cccc(F)c2)nnc1-c1cc2cc(Br)ccc2o1`, the inhibition was 72.8% (active).
As for `CCCSc1nc2c(c(=O)[nH]c(=O)n2C)n1CCc1ccccc1`, the inhibition was 19.8%.
`CC(=O)c1c(C)[nH]c(C(=O)COC(=O)c2cccc(S(=O)(=O)N(C)c3ccccc3)c2)c1C`: the inhibition is 86.8% (active).
`CC1(C)CC2CC(C)(CN2c2ncnc3ccc(Br)cc23)C1` (centres undefined): the inhibition is 70.5% (active).
Turning to `COc1ccc(OCC(O)CNCCNc2nccc(C(F)(F)F)n2)cc1` (centres undefined), the inhibition was 3.94%.
Consider `O=C(Cc1cccc2ccccc12)NNC(=O)Nc1ccc(Cl)cc1`, for which the inhibition was 13.2%.
Turning to `CCCCCn1c(SCCC(C)C)nc2c1c(=O)[nH]c(=O)n2C`, the inhibition was 97.9% (active).
With `CCCCCCn1c(SCC(=O)c2ccccc2)nc2c1c(=O)[nH]c(=O)n2C`, the inhibition is -4.27%.
As for `O=[N+]([O-])c1cc(S(=O)(=O)CCCN2CCOCC2)ccc1F`, the inhibition was 97.8% (active).
`O=C(COC(=O)CCc1nc2ccccc2c(=O)[nH]1)Nc1ccc(N2CCOCC2)cc1`: the inhibition was 12.7%.
For the compound `Cc1cc(=O)[nH]c(S)c1C#N`, the inhibition was 2.71%.
With `N/C(=N\OC(=O)Nc1ccc(Cl)c(Cl)c1)c1ncc(C(F)(F)F)cc1Cl` the figure was 87.9% (active).
